The panel holds about 83,000 compounds, 20% with a hit somewhere; the sample as a whole holds those more often.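 Compound tested at a single concentration for 48 hours in 96-well plates; a percent growth value below 10 was scored as active.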 Unmarked numbers belong to inactive results. Activity calls are given as the source filed them.
Key:
Assay in all cases: NCI-60 one-dose screen, 48 h (100 = growth as untreated, 0 = no growth, -100 = all killed)
Details in all cases: 10 µM unless noted
[1] = system: SK-MEL-2 melanoma
[2] = system: EKVX NSCLC
[3] = system: SN12C renal
[4] = system: UO-31 renal
[5] = system: TK-10 renal
[6] = system: ACHN renal
[7] = system: CAKI-1 renal
[8] = system: A498 renal
[9] = system: CCRF-CEM leukemia
[10] = system: MOLT-4 leukemia
[11] = system: RPMI-8226 leukemia
[12] = system: OVCAR-8 ovarian
[13] = system: OVCAR-5 ovarian
[14] = system: OVCAR-4 ovarian
[15] = system: SK-OV-3 ovarian
[16] = system: OVCAR-3 ovarian
[17] = system: HS 578T breast
[18] = system: NCI/ADR-RES ovarian
[19] = system: IGROV1 ovarian

Row | SMILES | growth [1] | growth [2] | growth [3] | growth [4] | growth [5] | growth [6] | growth [7] | growth [8] | growth [9] | growth [10] | growth [11] | growth [12] | growth [13] | growth [14] [%] | growth [15] | growth [16] | growth [17] | growth [18] [%] | growth [19]
1 | COc1c(B(O)O)cc(F)cc1-c1nc2ccc3[nH]ncc3c2c2c1CCCC2 | 18.7% | 10.2% | 11.6% | 5.35% (active) | 21.5% | 9.67% (active) | -5.6% (active) | -67.9% (active) | 10.9% | 9.89% (active) | -9.77% (active) | 16.1% | 15.4% | 25.8 | 19.3% | 11.9% | -2.19% (active) | 16.1 | –
2 | CCOC(=O)/C=C1\S/C(=N\Nc2ccc([N+](=O)[O-])cc2[N+](=O)[O-])N(Cc2ccccc2)C1=O | 102% | 86.4% | 57.3% | 66.4% | 115% | 84.3% | 81.1% | 70.4% | 39.6% | 67.5% | 7.78% (active) | 73.4% | 95% | 69.2 | 104% | 83.5% | 84.3% | 75.2 | –
3 | CCc1ccccc1-n1c(N)c(C#N)c(-c2ccc(Cl)cc2)c(C#N)c1=O | 117% | 97.7% | 106% | 76.9% | 157% | 107% | 103% | 127% | -18.3% (active) | 105% | 84.2% | 111% | – | 93.3 | 108% | 107% | 92.2% | 102 | 87%
4 | COc1cc(/C=C/C(=O)/C=C/c2cc(OC)c3c(c2OC)OCO3)c(OC)c2c1OCO2 | 28.1% | 87.7% | 30.4% | 57.3% | 12.9% | 25.5% | 29.7% | 43% | 26.5% | 18.7% | 15.7% | 2.45% (active) | 81.8% | 32 | 78.2% | 0.304% (active) | 63.8% | 28.3 | –
5 | Cc1cccc(OCC(O)CN2CCN(c3ccc(Cl)cc3)CC2)c1 (centres undefined) | 110% | 115% | 100% | 82.4% | 106% | 108% | 93.1% | 100% | 89% | 97.1% | 103% | 94.9% | 103% | 106 | 115% | – | 107% | 102 | 124%
6 | Cc1cc(N2CCCC2)nc(N(CCCNc2ccnc3cc(Cl)ccc23)Cc2ccccn2)n1 | 71.7% | 66.2% | 52% | 5.6% (active) | 80.3% | 80.8% | 84.4% | 42% | 55% | 46.7% | 28% | 49.2% | 59.6% | 81 | 76.5% | 59.5% | 72.6% | 39.2 | –
7 | O=C(/C=C/c1sc(Cl)nc1Cl)c1ccccc1 | 104% | 101% | 44.8% | 90.7% | 111% | 46.9% | 93.1% | 100% | 34.9% | 32.3% | 14% | 93.5% | 99.5% | 108 | 103% | – | 103% | 101 | 91.9%
8 | COc1cc(C(=O)/C=C/c2ccc(OCCCCCC[P+](c3ccccc3)(c3ccccc3)c3ccccc3)cc2)cc(OC)c1OC | -67.3% (active) | -9.14% (active) | -63.8% (active) | 1.6% (active) | -72% (active) | -44.5% (active) | 13.2% | -42% (active) | 20.3% | 14% | 0.339% (active) | – | -13% (active) | 10.1 | -35.9% (active) | -48% (active) | -6.89% (active) | 74.4 | -60.2% (active)
